± gives the standard deviation of the averaged measurements.
Test system: CLZ3 (HCA2 human fibroblast dual HR-NHEJ reporter)
Assay: NHEJ repair efficiency (GFP+ cells) relative to control (log10 fold); higher = more non-homologous end joining
Conditions: 5 µM; doxycycline 0.5 ug/mL
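Note: compound given one day ahead of doxycycline, which switches on I-SceI endonuclease to cut the chromosomally integrated reporter and create DSBs.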

Row | SMILES | NHEJ repair efficiency (log10)
1 | CC[C@H](C)[C@@H]1NC(=O)[C@@H]2CCCN2C(=O)[C@@H]2CCCN2C(=O)[C@@H]2CCCN2C(=O)[C@H](CC(C)C)NC(=O)CNC(=O)CNC(=O)[C@H](Cc2ccccc2)NC1=O [Heterophyllin B] | 0.0424
2 | O=C(O)[C@H]1O[C@@H](Oc2cc(O)c3c(=O)cc(-c4ccc(O)cc4)oc3c2)[C@H](O)[C@@H](O)[C@@H]1O [Apigenin-7-O-Glucronide] | -0.216
3 | O=C(O)[C@H]1O[C@@H](Oc2cc3oc(-c4ccccc4)cc(=O)c3c(O)c2O)[C@H](O)[C@@H](O)[C@@H]1O [Baicalin] | -0.073
4 | O=C1/C(=C2\Nc3ccccc3C2=O)Nc2ccccc21 [Indigotin] | 0.00962
5 | C=C(CC[C@@H](C(=O)O)[C@H]1[C@H](O)C[C@@]2(C)C3=C(CC[C@]12C)[C@@]1(C)CC[C@H](OC(C)=O)C(C)(C)[C@@H]1CC3)C(C)C [Pachymic Acid] | -0.118
6 | C[C@@H]1O[C@@H](O[C@H]2[C@H](O[C@H]3CC[C@@]4(C)[C@@H](CC[C@]5(C)[C@@H]4CC=C4[C@@H]6CC(C)(C)CC[C@]6(C(=O)O[C@@H]6O[C@H](CO[C@@H]7O[C@H](CO)[C@@H](O)[C@H](O)[C@H]7O)[C@@H](O)[C@H](O)[C@H]6O)CC[C@]45C)[C@]3(C)CO)OC[C@H](O)[C@@H]2O)[C@H](O)[C@H](O[C@@H]2O[C@H](CO)[C@@H](O)[C@H](O)[C@H]2O)[C@H]1O [Macranthoidin A] | -0.155
7 | O=c1c(O[C@@H]2O[C@H](CO)[C@@H](O)[C@H](O)[C@H]2O[C@@H]2O[C@H](CO)[C@@H](O)[C@H](O)[C@H]2O)c(-c2ccc(O)c(O)c2)oc2cc(O)cc(O)c12 [Baimaside] | 0.0574
8 | OCC1=C[C@@H](O)[C@]2(O[C@@H]3O[C@H](CO)[C@@H](O)[C@H](O)[C@H]3O)C=CO[C@@H](O[C@@H]3O[C@H](CO)[C@@H](O)[C@H](O)[C@H]3O)[C@H]12 [Melittoside] | -0.134
9 | COc1cc(CCC(C)=O)ccc1O [Zingerone] | 0.275
10 | Oc1cc(O)c2c(c1)O[C@H](c1cc(O)c(O)c(O)c1)[C@H](O)C2 [(-)Epigallocatechin] | -0.0905
11 | CC1OC(OC2C(OC3CCC4(C)C(CCC5(C)C4CC=C4C6CC(C)(C)CCC6(C(=O)OC6OC(COC7OC(CO)C(O)C(O)C7O)C(O)C(O)C6O)CCC45C)C3(C)CO)OCC(O)C2O)C(O)C(O)C1O (stereo not drawn) [Dipsacoside B] | -0.0161 ± 0.011
12 | OC[C@H]1NC[C@H](O)[C@@H](O)[C@@H]1O [1-Deoxynojirimycin] | 0.0355
13 | O=C(/C=C/c1ccc(O)c(O)c1)O[C@@H](C(=O)O)[C@@H](O)C(=O)O [Caftaric Acid] | -0.0695
14 | C[C@@H]1O[C@@H](OC[C@H]2O[C@@H](Oc3cc(O)c4c(c3)O[C@H](c3ccc(O)cc3)CC4=O)[C@H](O)[C@@H](O)[C@@H]2O)[C@H](O)[C@H](O)[C@H]1O [Narirutin] | 0.00886
15 | COc1cc2c(cc1OC)[C@@H](Cc1ccc(Oc3cc(C[C@@H]4c5cc(OC)c(OC)cc5CCN4C)ccc3O)cc1)N(C)CC2 [Dauricine] | -0.0332
16 | COc1cc2ccc(=O)oc2cc1OC [Scoparone] | 0.0322
17 | C=C1[C@H]2CC[C@]3([C@@H]1O)[C@H]1C[C@@H]4C5(C)CCCC4([C@@H]1N(CC)C5)[C@@H]3[C@H]2O [Denudatine] | -0.089
18 | O=C(O)c1cc(O)c2c(c1)C(=O)c1cccc(O)c1C2=O [Rhein] | 0.0809
19 | C[C@H]1[C@H](OC(=O)CCC(=O)O)O[C@@H]2O[C@@]3(C)CC[C@H]4[C@H](C)CC[C@@H]1[C@@]24OO3 [Artesunate] | -0.0268
20 | CC(C)C(C)C(O)C(O)C(C)C1CCC2C3COC(=O)C4CC(O)C(O)CC4(C)C3CCC12C (stereo not drawn) [Brassinolide] | -0.122
21 | COC(=O)[C@@]1(C)CC[C@]2(C(=O)O)CC[C@]3(C)C(=CC[C@@H]4[C@@]5(C)C[C@H](O)[C@H](O)[C@@](C)(CO)[C@@H]5CC[C@]43C)[C@@H]2C1 [Phytolaccagenin] | 0.0274
22 | C/C(=C\C(=O)CC(C)C(=O)O)[C@H]1CC(=O)[C@@]2(C)C3=C(C(=O)C[C@]12C)[C@@]1(C)CC[C@H](O)C(C)(C)[C@@H]1C[C@@H]3O (stereo partly drawn) [Ganoderenic Acid B] | 0.000561
23 | CCCCCCCCC[C@H](O)CC(=O)CCc1ccc(O)c(OC)c1 [10-Gingerol] | 0.0104

Source: the supplement of paper PMC7380943
